Source: PubChem BioAssay AID1768 (National Center for Advancing Translational Sciences (NCATS), 2009)
The whole screen tested about 270,000 compounds, of which about 620 (0.23%) were called active. Roughly 12% stayed inconclusive and do not appear here. Calls follow the shape of the dose curve; as a rule, active = well fitted inhibition curve with a large enough effect in the polarisation, with a control signal flat (not every such curve was filed as active); inconclusive = small, poorly fitted or top-dose-only effect, or effect the other way, or a change in a side signal; inactive = no such curve, though single readings can be large or run the other way; the % refers to the polarisation. Shown is part of a subset that was picked to be rich in actives. Where a call stands in place of a potency, no number is given.

Molecular target: Menin (Homo sapiens) (UniProt O00255)
Experiment: qHTS Assay for Inhibitors Targeting the Menin-MLL Interaction in MLL Related Leukemias: Competition With Texas Red Labeled MLL-derived Mutant Peptide
Settings: fluorescence polarization; series mostly up to 61.6 µM
Excerpt: qHTS Assay for Inhibitors Targeting the Menin-MLL Interaction in MLL Related Leukemias NIH Chemical Genomics Center [NCGC] NIH Molecular Libraries Probe Centers Network [MLPCN] MLPCN Grant: MH084875-01A1 Assay Submitter (PI): Jolanta Grembecka, Tomasz Cierpicki, University of Virginia Translocations of the MLL (Mixed Lineage Leukemia) gene are frequently found in human leukemias affecting both children and adults. Fusion of MLL to one of more than 60 genes results in generation of oncogenic proteins upregulating Hox genes, which are vital to blood cell development. Patients harboring fusion of the MLL gene suffer from aggressive leukemias and respond poorly to available therapies. All of the oncogenic fusion proteins have a preserved N-terminal fragment of MLL that has been identified to interact with menin. It has been recently discovered that association with menin is critical to the leukemogenic activity of the MLL fusion oncoproteins. Selective targeting of the menin-MLL interaction could provide an attractive therapeutic approach to develop novel drugs for MLL-related leukemias. Small molecules blocking the menin-MLL interaction should reverse the oncogenic potential of MLL fusion proteins. We have developed and optimized a fluorescence polarization-based assay for the identification of Menin-MLL inhibitors. The assay was run employing two different MLL-derived peptides. The present assay uses a 12 amino acid peptide labeled with fluorescein at its N-terminus. This peptide consists of the menin high affinity binding motif from MLL and is potently bound by menin. Another peptide with a mutated sequence, labeled with Texas Red, was used in parallel as a less stringent screen for inhibitors.
The Menin protein, the MLL-wild type (w.t.) derived peptide (N-terminal 12 amino acids), the MLL-derived peptide labeled with Texas Red and the MLL-w.t. peptide labeled with Fluorescein were kindly supplied by laboratory of Dr. Jolanta Grembecka, University of Virginia. All protein and peptide solutions were stored in single use aliquots at -80C. The Eu3+ Cyrptate-conjugated mouse monoclonal antibody anti-6 Histidine (Eu3+-AB) and the Streptavidin-XL665 conjugate (XL665) were purchased from Cisbio International (Bedford, MA). All antibody and XL665 conjugate solution stocks were stored in single use aliquots at -20C. The Buffer components for all assays were purchased from Sigma-Aldrich (St. Louis, MO) and Invitrogen (Carlsbad, CA). FP Assay Reagents: 1. FP reaction buffer: 50 mM Tris-HCl pH 7.5, 50 mM NaCl, 1mM DTT. Before use, 0.05% BSA is added. 2. Menin protein, MLL-w.t. labeled with fluorescein, MLL-mutant peptide labeled with texas red. Stored in singe use aliquots at -80C. 3. MLL-w.t. unlabeled peptide as positive control: 10 uM final in FP buffer. FP Assay Procedure: 1. Prepare Menin at 200 nM, MLL-w.t.-fluorescein at 25 nM, and MLL-mutant-texas red at 50 nM mixture in FP buffer. 2. Prepare Menin at 200 nM, MLL-w.t.-fluorescein at 25 nM, MLL-mutant-texas red at 50 nM, and 10 uM MLL-w.t. unlabeled mixture in FP buffer. 3. Prepare MLL-w.t.-fluorescein at 25 nM and MLL-mutant-texas red at 50 nM mixture in FP buffer. 3. Dispense 4 ul per well of reagent in step 1 in columns 2, 4 - 48 in a black 1536 well plate, dispense 4 ul per well of reagents from steps 2 and 3 in columns 1 and 3 respectively. Incubate plate at ambient for 15 minutes. 4. Transfer 23 nl per well of compound to plate and incubate at ambient for 1 hr. 5. Read fluorescence polarization for each label using the PerkinElmer Envision. Envision protocol for fluorescein: FITC FP Dual Enh Mirror, Excitation filter 480, Emission filter (1) P-pol 535, Emission filter (2) S-pol 535 Envision protocol for texas red: FP Dual Enh Mirror, Excitation filter 555, Emission filter (1) P-pol 632, Emission filter (2) S-pol 632
Potency is read from the fitted curve at half-maximal effect.

Chain of Menin (Homo sapiens) (O00255 whole entry, looked up): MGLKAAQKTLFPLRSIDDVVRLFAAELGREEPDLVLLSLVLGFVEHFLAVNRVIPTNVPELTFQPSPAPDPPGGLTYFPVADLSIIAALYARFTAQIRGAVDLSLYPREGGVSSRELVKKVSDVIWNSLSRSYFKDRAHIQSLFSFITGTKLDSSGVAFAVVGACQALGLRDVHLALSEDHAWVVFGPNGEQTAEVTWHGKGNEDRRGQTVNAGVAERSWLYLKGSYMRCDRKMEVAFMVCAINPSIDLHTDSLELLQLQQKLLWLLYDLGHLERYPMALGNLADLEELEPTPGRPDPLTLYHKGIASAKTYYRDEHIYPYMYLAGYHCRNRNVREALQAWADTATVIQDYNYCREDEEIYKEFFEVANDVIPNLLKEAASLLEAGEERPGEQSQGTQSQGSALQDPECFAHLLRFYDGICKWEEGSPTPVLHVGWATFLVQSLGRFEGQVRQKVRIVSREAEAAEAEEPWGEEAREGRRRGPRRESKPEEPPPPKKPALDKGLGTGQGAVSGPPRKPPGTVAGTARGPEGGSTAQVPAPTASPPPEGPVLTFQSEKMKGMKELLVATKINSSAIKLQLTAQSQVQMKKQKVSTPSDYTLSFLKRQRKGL

Row | SMILES | Potency
1 | COC([CH2][Hg])CNC(=O)c1ccccc1OCC(=O)O (stereo not given) | inactive
2 | C[C@]12O[C@H](C[C@@]1(O)C(=O)O)n1c3ccccc3c3c4c(c5c6ccccc6n2c5c31)CNC4=O | inactive
3 | CC(=O)[O][Sn]([c]1ccccc1)([c]1ccccc1)[c]1ccccc1 | inactive
4 | CC[C@H]1CN2CCc3cc(OC)c(OC)cc3[C@@H]2C[C@@H]1C[C@H]1NCCc2cc(OC)c(OC)cc21 | 22.4 µM (active)
5 | N#Cc1cc(Br)c(O)c(Br)c1 | inactive
6 | CO[C@H]1[C@@H](O)[C@@H](C)O[C@H](O[C@H]2[C@H](Oc3cccc4c(O)c5c(=O)oc6ccc(C)c7c(=O)oc(c34)c5c67)O[C@H](C)[C@H](O)[C@@H]2O)[C@@H]1O | inactive
7 | O=C1CCc2cccc3c2N1CC3 | inactive
8 | CC[N+](C)(CC)CCC[n+]1c(-c2ccccc2)c2cc(N)ccc2c2ccc(N)cc21 | 12.6 µM (active)
9 | CCN(CC)c1nc(C)cc(OP(=S)(OC)OC)n1 | inactive
10 | C[C@@H]1C[C@H]2CC[C@H](O2)[C@H](C)C(=O)O[C@@H](C)C[C@@H]2CC[C@@H](O2)[C@@H](C)C(=O)O[C@H](C)C[C@H]2CC[C@H](O2)[C@H](C)C(=O)O[C@@H](C)C[C@@H]2CC[C@@H](O2)[C@@H](C)C(=O)O1 | inactive
